Compound activity: PubChem, several laboratories
In the library only some 27% were active in any assay of this set; here they are far more common.
CYP2C19 inh = human CYP2C19 inhibition; CYP2C19 Supersomes, luciferin-H EGE luminescence, 30 min; inhibition, % at 5 µM; 96,000 tested, 21% active; AID 778;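 active = CYP2C19 inhibition above a set limit at 5 µM in the primary screen, cut at about 50% in these data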
Target sequence (P33261 whole entry, looked up): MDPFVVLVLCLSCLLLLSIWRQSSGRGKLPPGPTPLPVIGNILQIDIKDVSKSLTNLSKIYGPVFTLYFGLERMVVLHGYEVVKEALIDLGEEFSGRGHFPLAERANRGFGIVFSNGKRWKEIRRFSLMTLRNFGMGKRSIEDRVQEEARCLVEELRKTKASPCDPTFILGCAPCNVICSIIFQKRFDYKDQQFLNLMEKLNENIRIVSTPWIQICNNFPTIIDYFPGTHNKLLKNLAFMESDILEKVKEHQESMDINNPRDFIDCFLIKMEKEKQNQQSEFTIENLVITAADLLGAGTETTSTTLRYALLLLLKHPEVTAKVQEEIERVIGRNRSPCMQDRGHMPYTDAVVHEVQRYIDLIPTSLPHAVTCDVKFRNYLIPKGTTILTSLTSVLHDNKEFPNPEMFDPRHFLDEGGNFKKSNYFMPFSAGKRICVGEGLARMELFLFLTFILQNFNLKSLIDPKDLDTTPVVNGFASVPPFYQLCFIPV
Cav3 T inh = blocks human Cav3.2 T-type calcium channel. Cav3.2-expressing cells, Fluo-4 calcium fluorescence FDSS; stronger effect = lower value. B-score at 10 µM. 100,000 tested, 4% active;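 active = single-dose well whose peak fluorescence ratio is a statistical outlier from its plate by either plate-standardised score or position-corrected B-score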
CYP2C9 act = activators of human CYP2C9. P11712. recombinant CYP2C9, luciferin-H conversion, luminescence; stronger effect = higher value; factor 1 = untreated enzyme, 0 = blocked. activation factor at 5 µM. 96,000 tested, 1.4% active;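 active = activation factor of 2 or more for CYP2C9 at a 5 µM dose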
CYP2C9 inh = human CYP2C9 inhibition; CYP2C9 Supersomes, luciferin-H conversion, luminescence; P11712; 96,000 tested, 20% active; inhibition, % at 5 µM;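 active = blocking of liver enzyme CYP2C9 beyond about 50% at 5 µM, limit read from the data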
CYP2C19 act = increases human CYP2C19 enzyme activity; P33261; 96,000 tested, under 10 active; activation factor at 5 µM; recombinant CYP2C19, luciferin-H EGE luminescence; stronger effect = higher value; 0 = fully inhibited enzyme, 1 = untreated enzyme; AID 1025;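 active = activation factor of at least 2 at 5 µM in the primary screen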
Hits are given with their value; 0 = inactive; - = not tested or not shown.

SMILES | CYP2C19 inh | Cav3 T inh | CYP2C9 act | CYP2C9 inh | CYP2C19 act
CC(C)CCNC(=O)C1CC(c2ccc(C(F)(F)F)cc2)=NO1 (stereo not drawn) | - | 0 | - | - | -
Cc1cc([N+](=O)[O-])c(NCCCCCCO)c([N+](=O)[O-])c1 | - | 0 | - | - | -
Fc1cccc(NCc2cn3ccccc3n2)c1 | 78 | 0 | 0 | 0 | 0
CC(C)CCC(CCN1CCOCC1)c1ccc2c(c1)OCO2 (stereo not drawn) | 95 | 0 | 0 | 51 | 0
COc1ccc(C(C(=O)NC2CCCCC2)N(C(=O)c2sc(C)nc2C)c2ccccc2C)cc1 (stereo not drawn) | 0 | 0 | 0 | 0 | 0
C=CCn1c(SCCCc2ccccc2)nc2c1c(=O)[nH]c(=O)n2C | 75.5 | - | 0 | 63.4 | 0
COc1ccccc1NC(=S)NNC(=O)c1cc(C)nn1C | 0 | 0 | 0 | 0 | 0
O=C(NC1CC1)C1=C[C@@H](C2CCCCC2)C[C@@H](OCCCCO)O1 | - | 0 | - | - | -
COc1ccc(OCCOC(=O)c2ccc(-n3cnnn3)cc2)cc1 | 0 | 0 | 0 | 73 | 0
O=C(CCn1c(=O)c2sccc2n(CC(=O)NCc2ccco2)c1=O)NCc1ccccc1 | 0 | 0 | 0 | 60.9 | 0
C=CCn1c(NC(=O)c2ccc(Br)o2)c(S(=O)(=O)c2ccccc2)c2nc3ccccc3nc21 | 0 | - | 0 | 53.0 | 0
CSc1cccc(NC(=O)CN(C2CCCCC2)S(C)(=O)=O)c1 | 59 | -5.1 | 0 | 71 | 0
Cc1cc(NC(=O)C2CCCCC2C(=O)O)no1 (stereo not drawn) | 0 | 0 | 0 | 0 | 0
Cc1ccc(C(=O)COC(=O)C2C3C=CC(C3)C2C(=O)OCC(=O)c2ccc(C)c(C)c2)cc1C (stereo not drawn) | 0 | -5.1 | 0 | 51 | 0
CCCCCCCC1CC(CSc2ncn[nH]2)OC1=O (stereo not drawn) | - | 0 | - | - | -
c1ccc2sc(-c3ccc4c(c3)OCO4)nc2c1 | 0 | 0 | 0 | 0 | 0
COc1cc(-c2ccc3oc(-c4ccsc4)c(C#CC4(O)CCCCC4)c3c2)cc(OC)c1OC | - | 0 | - | - | -
CCOc1ccc(-c2nc(-c3cccnc3)no2)cc1OCC | 62 | 0 | 0 | 0 | 0
Cc1ccc2c(c1)c1c(n2CC(O)CN2C(=O)CNC2=O)C(=O)CCC1 (stereo not drawn) | 0 | 0 | 0 | 0 | 0
O=C(CCNS(=O)(=O)c1cccc2nonc12)NC1CCCc2ccccc21 (stereo not drawn) | 0 | - | 2.4 | 0 | 0
CCOC(=O)C1CCN(C(=O)c2ccc(OC)cc2OC)CC1 | 0 | 0 | 0 | 0 | 0
COc1ccc(NC(=O)CCN2CCN(S(=O)(=O)c3ccc(C(C)C)cc3)CC2)cc1 | 0 | 0 | 0 | 65.9 | 0
COc1ccc(C2CC(=O)c3c(C)nc(N4CCN(c5ccccc5)CC4)nc3C2)cc1 (stereo not drawn) | 0 | 0 | 0 | 0 | 0
O=C(CSCc1cnn(-c2ccccc2)c1-n1cccc1)N1CCN(Cc2ccccc2)CC1 | 89 | 0 | 0 | 96 | 0
COc1ccc(/C=C/C(=O)c2ccccc2O)cc1 | - | 0 | - | - | -
SMILES | CYP2C19 inh | Cav3 T inh | CYP2C9 act | CYP2C9 inh | CYP2C19 act
Cc1c(C)c2ccc(OCc3ccc(C(=O)O)o3)c(C)c2oc1=O | 0 | 0 | 0 | 0 | 0
COc1ccc(C2NC(=S)N(c3ccccc3)C(C)=C2C(=O)Nc2ccccc2)cc1 (stereo not drawn) | 0 | 0 | 0 | 0 | 0
O=C(O)c1ccccc1SCC(=O)N1CCCCC1 | 0 | 0 | 0 | 0 | 0
Cc1nc(Cl)c(C#N)cc1-c1ccccc1 | 86 | 0 | 0 | 0 | 0
O=C1c2ccccc2C(Nc2ccc(F)cc2F)N1CCN1CCOCC1 (stereo not drawn) | 0 | 0 | 0 | 0 | 0
Cc1ccc2oc(=O)c3cnn(CC(=O)NCCN(C)C)c3c2c1 | - | 0 | - | - | -
O=C(O)CCNc1ccc2c(c1)OCCO2 | 0 | 0 | 0 | 0 | 0
CCn1cc(C(=O)OCC(=O)Nc2ccc(S(=O)(=O)N3CCCC3)cc2)c(=O)c2ccc(C)nc21 | 0 | 0 | 0 | 67.7 | 0
CCCNC(=O)CSc1nc(-c2cccs2)cc(C(F)(F)F)n1 | 68.3 | 0 | 0 | 77.4 | 0
CC(NC(=O)CCOc1ccccc1)c1ccccc1 (stereo not drawn) | 95 | 0 | 0 | 0 | 0
COc1ccc(OC)c(NC(=O)NCc2ccc(F)cc2)c1 | 99 | 0 | 0 | 0 | 0
Nc1nc(CSCc2ccccc2)nc(N2CCOCC2)n1 | 91.8 | 0 | 0 | 0 | 0
COC(=O)c1ccccc1CON1C(=O)C(C)(C)N(OCc2ccccc2C(=O)OC)C(=O)C1(C)C | 0 | 0 | 0 | 0 | 0
O=C(CSc1nnc(-c2ccncc2)n1Cc1ccco1)OC1CCCCC1 | 98 | 0 | 0 | 92 | 0
CCCc1cc(-c2n[nH]c(=S)n2C(C)c2ccccc2)cs1 (stereo not drawn) | 81 | -4.6 | 0 | 97 | 0
Cc1cc(C(=O)NCc2ccc3c(c2)OCO3)n(-c2ccccc2)n1 | 0 | 0 | 0 | 0 | 0
CCOC(=O)C(C(=O)Nc1nc2ccccc2s1)C1CCCCC1 (stereo not drawn) | 0 | -7.8 | 0 | 92 | 0
CCOC(=O)c1c(C)[nH]c(C)c1C(=O)CSc1nnc(-c2cc(OC)c(OC)c(OC)c2)o1 | 0 | - | 0 | 0 | 0
Cc1ccc(S(=O)(=O)Oc2ccc(/C=N/NC(=O)c3nn(C)cc3Cl)cc2)cc1 | - | 0 | - | - | -
COc1cccc(C2CC(C(F)(F)F)n3ncc(C(=O)NCC4CCCO4)c3N2)c1 (stereo not drawn) | 0 | 0 | 0 | 60 | 0
C=CCn1nnc2sc3c(c2c1=O)CCC(C)C3 (stereo not drawn) | 97 | 0 | 0 | 0 | 0
CC(C#N)On1c(SC(C)C#N)nc2ccccc2c1=O (stereo not drawn) | 0 | 0 | 0 | 0 | 0
CCn1cc(/C=N\NC(=O)c2ccc3c(c2)c(C)c(C)n3Cc2ccccc2)c(C)n1 | 73 | -6.6 | 0 | 0 | 0
COc1cccc(C(CC(=O)NCc2ccco2)NS(=O)(=O)c2ccc(C)cc2)c1OC (stereo not drawn) | 81 | - | 0 | 0 | 0
N#Cc1c(N2CCCC2)nc(N)c2c(N)nc(N3CCCC3)cc12 | 0 | 0 | 0 | 61.1 | 0
SMILES | CYP2C19 inh | Cav3 T inh | CYP2C9 act | CYP2C9 inh | CYP2C19 act
CCC(C)(C)n1nnnc1CN1CCN(c2nc3cc(OC)ccc3cc2C#N)CC1 | 0 | 0 | 0 | 0 | 0
COc1ccc(C)cc1NC(=O)COC(=O)C1CC1 | 0 | 0 | 0 | 0 | 0
CNC(=O)c1[nH]cnc1C(=O)Nc1cccc(OC)c1 | 67 | - | 0 | 0 | 0
O=C(CC1(O)C(=O)N(C/C=C/c2ccccc2)c2ccccc21)c1ccccn1 (stereo not drawn) | 92 | 0 | 0 | 82 | 0
COc1cccc(-c2ccc(C#N)c(SCC(=O)NCCc3cccc(Cl)c3)n2)c1 | 82 | - | 0 | 64 | 0
Cc1cc(-c2[nH]nc3c2C(c2cccc(O)c2)C(C#N)=C(N)O3)c(C)s1 (stereo not drawn) | 88 | 0 | 0 | 51 | 0
O=C(Nc1ccccc1)c1ccc(-c2ccc(Br)cc2)o1 | - | -5.3 | - | - | -
CCc1cc2c(=O)c(Oc3ccccc3)c(C)oc2cc1O | 0 | 0 | 0 | 0 | 0
